# Source: PubChem BioAssay AID686978 (National Center for Advancing Translational Sciences (NCATS), 2013)
# In all, about 420,000 compounds went through this assay and about 64,000 (15%) were called active. Another 27% or so got no clear call; they are omitted. The call rests on the fitted dose curve; in most records, active means well fitted inhibition curve with a large enough effect; inconclusive means small, poorly fitted or top-dose-only effect; inactive means flat fitted curve, though single readings scatter. Only a sample is shown.
# Assay: qHTS for Inhibitors of human tyrosyl-DNA phosphodiesterase 1 (TDP1): qHTS in cells in absence of CPT; further: nearly all actives have a fitted effect of over 55% in size
# Conditions: DT40 Tdp1-/- hTDP1 cells, no CPT, ATP luminescence, 48 h; activity change, negative = growth inhibition: at 46.2 µM (top of the series)
# Summary of the method: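 Seeded 400 DT40-hTDP1 cells/well (vehicle DMSO, no 20 nM CPT); pinned compounds; ≥48 hr at 37 °C; CellTiter-Glo luminescence as viability measure.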
# On the % scale 0 is the no-effect control and ±100 the full control effect; potency means the concentration at half of the fitted maximal effect.
SMILES,"activity change, negative = growth inhibition",Potency
CCOc1ccc(S(=O)(=O)NCCC(=O)NCC(C)(C)N2CCOCC2)cc1,-6.6% (inactive),–
CC(=O)Oc1cccc(C(=O)Nc2ccccc2NC(=O)c2cccc(OC(C)=O)c2)c1,-21.2% (inactive),–
O=C(COC(=O)c1cnccn1)Nc1cccc2ccccc12,-7.74% (inactive),–
CC1CCN(C(=O)COC(=O)CCC(=O)c2cccs2)CC1,-4.71% (inactive),–
NC(N)=N/N=C/c1ccc(Cl)c([N+](=O)[O-])c1,–,10.3 µM (active)
COc1cccc(COC(=O)C2CCN(S(=O)(=O)c3ccc(Cl)cc3)CC2)c1OC,-25.1% (inactive),–
CCC(C)c1ccc(NC(=S)N2CCCC2)cc1 (centres undefined),–,10.3 µM (active)
Cc1nc(C)c(C(=O)N(c2ccc(C)c(C)c2)C(C(=O)NCc2ccco2)c2ccccc2)s1 (centres undefined),-13% (inactive),–
CSCCNC(=O)c1ccc2nc(Cc3ccccc3F)oc2c1,-0.744% (inactive),–
CCC1OC(c2ccc([N+](=O)[O-])cc2)=Nc2ccccc21 (centres undefined),-0.861% (inactive),–
Cc1csc(Nc2ccc(Cl)cc2)[n+]1-c1ccc(Cl)cc1,–,25.9 µM (active)
CCC(CC)C(=O)Nc1cc(C(=O)OC)cc(C(=O)OC)c1,-12.8% (inactive),–
Cc1ccc(Nc2nc(Cl)c(C=O)s2)cc1,–,23.1 µM (active)
Cc1ccc(-c2cn3c(n2)sc2cc(C(=O)NCCCc4ccccc4)ccc23)cc1,–,8.2 µM (active)
Cc1nc(C)c(C(=O)Nc2ccc(C)c(F)c2)o1,-0.916% (inactive),–
CSc1nnc(C2CCCN(CC(=O)Nc3ccccc3N3CCOCC3)C2)n1C(C)C (centres undefined),-22% (inactive),–
O=C(CSc1ccc2nnc(-c3ccccc3)n2n1)N1CCCc2ccccc21,-28% (inactive),–
COC(=O)c1ccc(NC(=O)CSc2nncn2-c2cccnc2)cc1,-7.79% (inactive),–
CC(C)(C)n1nnnc1C(c1ccc(F)cc1)N1CCN(Cc2ccc3c(c2)OCO3)CC1 (centres undefined),-20.6% (inactive),–
COc1cc(C(=O)N2CCN(C(=O)COc3cccc(C)c3)CC2)cc(OC)c1OC,-12.4% (inactive),–
CCOc1ccc(NC(=O)CN(C)C(=O)c2c(C)noc2C)cc1OCC,-7.57% (inactive),–
Cc1ccc(C(=O)NC(=S)Nc2ccc(N3CCOCC3)cc2)cc1,–,29.1 µM (active)

SMILES,"activity change, negative = growth inhibition",Potency
O=S(=O)(Nc1ccccc1Br)c1cccs1,-16.7% (inactive),–
CCC(=O)Nc1ccc(C(=O)N2CCN(C(=O)c3ccco3)CC2)cc1,-8.96% (inactive),–
Cc1c(CN2CCCC(C(=O)c3cccc(Cl)c3)C2)c(=O)n(-c2ccccc2)n1C (centres undefined),-10.5% (inactive),–
CC(C)c1ccc(NS(=O)(=O)c2cn(C)c(=O)n(C)c2=O)cc1,-14.9% (inactive),–
CCOC(=O)N1CCN(CC(=O)Nc2ccc(F)cc2)CC1,1.47% (inactive),–
COC(=O)CSc1nccc(-c2cccs2)n1,-0.533% (inactive),–
CC(C)N(Cc1nc(-c2ccc3c(c2)OCO3)no1)CC1CCC(=O)N1 (centres undefined),8.55% (inactive),–
CCOc1ccc(NC(=O)CSc2c3c(nc4ccccc24)CCCC3)cc1,–,16.4 µM (active)
CCC(C)Sc1nc2c(c(=O)[nH]c(=O)n2C)n1CC(O)COc1cccc2ccccc12 (centres undefined),–,29.1 µM (active)
CC(=O)c1nc(N2C(=O)C3CC=C(C)CC3C2=O)sc1C (centres undefined),-12.9% (inactive),–
COc1ccc(C2=NN(C(=O)CCC(=O)O)C(c3cccs3)C2)cc1OC (centres undefined),-3.18% (inactive),–
CNC(=O)c1ccsc1NC(=O)c1ccc(S(=O)(=O)N2CCc3ccccc32)cc1,–,18.4 µM (active)
CCOCCCN(C(=O)Cn1nnc(-c2ccc(OC)c(OC)c2)n1)C(CC)C(=O)NC1CCCC1 (centres undefined),-19.6% (inactive),–
COC(=O)CN1C(=O)[C@H]2[C@@H](/C=C/c3ccccc3)N3C(=O)CN(CC4CC4)C(=O)[C@@]3(Cc3ccccc3)[C@H]2C1=O,-1.54% (inactive),–
CCOC(=O)Cn1c(O)c(N=NC(=O)CNC(=O)Cc2ccccc2)c2ccccc21,-27.3% (inactive),–
Cc1cc(C)n(-c2nnc(C)n2NC(=O)c2cccc(Cl)c2)n1,-4.6% (inactive),–
O=[N+]([O-])c1ccc(N2CCN(S(=O)(=O)c3ccccc3)CC2)cc1N1CCc2ccccc2C1,-4.16% (inactive),–
COc1ccc(NC(=O)C2CCCN(S(=O)(=O)c3cccc4cccnc34)C2)cc1OC (centres undefined),-70.6% (inactive),–
CC1=C(C(=O)N2CCOCC2)CC(CC(=O)NCc2cccc3ccccc23)C(=O)N1CCC1=CCCCC1 (centres undefined),-28.7% (inactive),–
COc1ccccc1P(=O)(c1ccccc1)c1ccccc1NC(C)=O (centres undefined),-11.8% (inactive),–
O=C(CSc1nc2ccccc2s1)Nc1ccc(C(=O)O)cc1,22% (inactive),–
CCN(C(=O)COC(=O)CCOc1cccc(C)c1)c1c(N)n(Cc2ccccc2)c(=O)[nH]c1=O,–,18.4 µM (active)

SMILES,"activity change, negative = growth inhibition",Potency
O=C(Cn1c[n+](CC(=O)c2ccc([N+](=O)[O-])cc2)cn1)c1ccc([N+](=O)[O-])cc1,–,20.6 µM (active)
CCOC(=O)Nc1ccc(NC(=O)OCC)cc1,-7.66% (inactive),–
O=C(Nc1ccccc1F)C1C2C=CC3(O2)C1C(=O)N(c1cccnc1)C3C(=O)NC1CCCCC1 (centres undefined),-2.74% (inactive),–
COc1cccc(CN2CCC(C(=O)NC(c3ccc4c(c3)OCO4)c3ccccn3)CC2)c1 (centres undefined),-23.3% (inactive),–
Nc1c(N(CCO)C(=O)C2CCCCC2)c(=O)[nH]c(=O)n1Cc1ccccc1,-28.9% (inactive),–
O=[N+]([O-])c1cc(Br)c(O)c(/C=N/Nc2nc3ccccc3s2)c1,–,18.4 µM (active)
Brc1ccc(OCCn2ccnc2)cc1,-7.13% (inactive),–
Cc1cccc(C)c1NC(=O)CCS(=O)(=O)c1cccc2nsnc12,-17.9% (inactive),–
CCCCNC(=O)N(O)C1N(/N=C/c2ccccc2O)C(=S)SC1(C)C (centres undefined),-22.5% (inactive),–
CCN1CCN(CCCNC(=O)c2cnn(-c3ccc(C)cc3C)c2C2CCN(C(=O)OC(C)(C)C)CC2)CC1,–,20.6 µM (active)
CCc1ccc(OC(C)C(=O)Nc2ccc(S(=O)(=O)Nc3cc(C)on3)cc2)cc1 (centres undefined),-3.93% (inactive),–
COc1ccc(C)cc1NC(=O)NCCCCc1ccccc1,12.6% (inactive),–
CC(C)OCCCNC(=O)CNC(=O)c1cccs1,-7.96% (inactive),–
Clc1ccc(Cc2nnc(-c3cccs3)o2)cc1,-21.9% (inactive),–
CC(NC(=O)Cn1cc(C(F)(F)F)cc(Cl)c1=O)c1ccccc1 (centres undefined),-20.3% (inactive),–
COc1ccc(OC)c(NC(=O)N[C@H](Cc2ccccc2)C(=O)NN)c1,9.7% (inactive),–
C[C@H](NC(=O)NCCc1ccccc1)C(=O)O,3.87% (inactive),–
CCN(CC(=O)Nc1c(F)cccc1F)C(=O)Cc1cccs1,-19.1% (inactive),–
CCOc1ccc(/C=C/C(=O)OCC(=O)c2ccccc2OC)cc1OC,–,20.6 µM (active)
C[C@H](NC(=O)C1CC(=O)N(c2ccc3c(c2)OCCO3)C1)C(=O)N1CCC(C(=O)O)CC1 (some centres undefined),17.9% (inactive),–
c1ccc(NCc2cccc3ccccc23)nc1,2.55% (inactive),–
CCOc1cc(C(=O)O)ccc1OCCOc1ccccc1,1.62% (inactive),–

SMILES,"activity change, negative = growth inhibition",Potency
COc1ccc(/C=C2/SC(=O)N(CCCCCC(=O)Nc3ccccc3C(=O)O)C2=S)cc1,-28% (inactive),–
O=C(O)c1cccc(NC(=S)N/N=C/c2c[nH]c3ccccc23)c1,14.2% (inactive),–
CCOC(=O)C1=C(C)NC(C)=C(C(=O)OCC)C1C1=COCCO1,-26% (inactive),–
CCCCCCCCCCOC(=O)C[N+](C)(C)CC1CCCCC1O (centres undefined),-24.1% (inactive),–
Cc1ccc(OCC(=O)Nc2ccc(NC(=O)c3cccs3)cc2)c(C)c1,-29.3% (inactive),–
NC1=CC(=O)C(=O)c2cccnc21,–,3.66 µM (active)
Cc1cc2nc3c(=O)n(Cc4ccccc4)c(=O)[nH]c3nc2cc1N,-27.9% (inactive),–
Cc1ccc(C(=O)N2CCCC(c3ccccc3)=N2)cc1,-9.77% (inactive),–
Cc1cc(N2C(=O)c3ccc(C(=O)NCc4ccccc4)cc3C2=O)no1,0.0239% (inactive),–
Cc1nn(Cc2ccc(Cl)cc2)c(Cl)c1/C=N/NC(=O)c1cccnc1,-21.6% (inactive),–
COc1ccc(-c2nc3n(c2Br)CCC3)cc1,-21.5% (inactive),–
CNC(=O)CSc1nnnn1-c1ccc(C)cc1C,-5.97% (inactive),–
Cc1nnc(SCC(=O)NC(=O)NC2CCCC2)n1N,-14.4% (inactive),–
Cc1ccc(NC(=O)c2nc(S(=O)(=O)Cc3cccc(C)c3)ncc2Cl)cc1,–,0.651 µM (active)
CC(=O)c1cccc(NC(=O)Nc2ccc(C)cc2)c1,-22.1% (inactive),–
Cc1ccc(CCNC(=O)c2ccc3c(c2)nc2n3CCC(C)C2)cc1 (centres undefined),-23.5% (inactive),–
Oc1ccc(/C=N/NC2=NCCCCC2)c(O)c1,4.82% (inactive),–
Cc1ccc(NC(=O)CSc2nn3c(=O)c(C)nnc3s2)cc1Cl,-11.4% (inactive),–
O=S(=O)(c1cccs1)N1CCN(Cc2ccccc2)CC1,-5.85% (inactive),–
O=C(CN1C(=O)NC2(CCCCCC2)C1=O)NCc1ccc(F)cc1,3.82% (inactive),–
CCc1ccc(S(=O)(=O)N/N=C\c2ccc([N+](=O)[O-])o2)cc1,–,16.4 µM (active)
CCc1cc(Br)ccc1NC(=O)C1CCCO1 (centres undefined),2.43% (inactive),–

SMILES,"activity change, negative = growth inhibition",Potency
Cc1cc(C)n2nc(C(=O)OCC(=O)N(CCC#N)c3ccc(F)cc3)nc2n1,2.76% (inactive),–
Cc1ccc2nc(C)c3c(c2c1)N(c1ccccc1)CC3,–,13 µM (active)
Cc1ccc2cccc(NC(=O)c3ccc(OC(C)C)cc3)c2n1,–,29.1 µM (active)
CC1=CC(C)(C)NC(=S)N1NC(=O)c1ccccc1Cl,-4.62% (inactive),–
O=C(CN1C(=O)c2ccccc2S1(=O)=O)NC1CCCCC1,0.24% (inactive),–
CC(O)CN(Cc1ccc(Cl)cc1)CC(C)O (centres undefined),-4.59% (inactive),–
COc1ccc([N+](=O)[O-])cc1-c1nc2ccccc2nc1-c1ccccc1,-35.9% (inactive),–
O=C1/C(=C/c2ccc(F)cc2)SC(=S)N1CCCC(=O)N1CCCCC1CCO (centres undefined),–,25.9 µM (active)
CCOc1ccc(C(=O)CCN2CCOCC2)cc1,–,20.6 µM (active)
CCOc1ccccc1NC(=O)CCN1CCN(S(=O)(=O)c2ccc(OC)cc2)CC1,-19.4% (inactive),–
O=C(Nc1ccc2c(c1)OCO2)C1CC1(Cl)Cl (centres undefined),-18.3% (inactive),–
COC(=O)c1ccc(NC(=O)CSc2nncc3ccc(OC)c(OC)c23)cc1,-16.5% (inactive),–
CC(C)(C)C1CCC(OC(=O)CCC(=O)Nc2ccccc2)CC1 (centres undefined),-2.86% (inactive),–
Cc1nnc(N2CCCC(C(=O)NCCN(C)C)C2)c2nn(-c3ccccc3)c(C)c12 (centres undefined),-18% (inactive),–
CCOc1ccc(-n2c(SCC(=O)NCc3ccccc3)nc3n[nH]c(C)c3c2=N)cc1,–,7.31 µM (active)
CCS(=O)(=O)Nc1ccc(C2=NN(C(C)=O)C(c3cccs3)C2)cc1 (centres undefined),–,5.8 µM (active)
O=C(CSc1nnc(C2CC2)n1Cc1ccccc1)Nc1cccnc1Cl,6.73% (inactive),–
O=C(CN1CCN(c2nc(-c3ccccc3)cs2)CC1)NCc1ccc2c(c1)OCO2,-25.4% (inactive),–
COc1ccccc1N1CCN(C(=O)c2ccc(NC3=NC4CS(=O)(=O)CC4S3)cc2)CC1 (centres undefined),-10.6% (inactive),–
O=C(NNC(=O)c1cnccc1C(F)(F)F)c1ccc(Cl)cc1,-14.1% (inactive),–
O=C(CC1C(=O)NCCN1CC(c1ccccc1)c1ccccc1)NCCc1cn[nH]c1 (centres undefined),-18.8% (inactive),–
